Experimental findings from the supplement of paper PMC11628255, “Interference of metal ions on the bioluminescent signal of firefly, Renilla, and NanoLuc luciferases in high-throughput screening assays” (Frontiers in Chemistry, 2024) are described below.

Each structure is given as a SMILES string. ± gives the standard deviation of the averaged measurements.

For this assay, the system named is Renilla luciferase (RLuc). Description: residual bioluminescent signal relative to negative control without GSH; higher = less interference (more residual luciferase signal). Particulars: screening conditions buffer. As to the method:
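Selected metal salts at 3-4 concentrations tested on purified FLuc, NLuc or RLuc in screening buffer with 0, 0.2 or 2 mM glutathione added; 10 min enzyme pre-incubation at RT, luminescence 10 min after substrate. Signal normalised to negative control without GSH (% N_VALUE); triplicate wells.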

Where [1] appears, read: metal salt concentration 1 mM, glutathione 0 mM.
Setting [2] is: metal salt concentration 1 mM, glutathione 0.2 mM.
The mark [3] stands for this setting: metal salt concentration 1 mM, glutathione 2 mM.

`[Cl][Fe]([Cl])[Cl]` [iron(III) chloride]: the residual bioluminescent signal is 115 ± 9.3% (metal salt concentration 0.005 mM, glutathione 0 mM); 116 ± 14% (metal salt concentration 0.005 mM, glutathione 0.2 mM); 161 ± 26% (metal salt concentration 0.005 mM, glutathione 2 mM); 36.6 ± 8% (metal salt concentration 0.536 mM, glutathione 0 mM); 53 ± 4.8% (metal salt concentration 0.536 mM, glutathione 0.2 mM); 101 ± 13% (metal salt concentration 0.536 mM, glutathione 2 mM). Further, the residual bioluminescent signal by setting is: under setting [1], 33.4 ± 2%; under setting [2], 39.3 ± 5.5%; under setting [3], 48.9 ± 13%; (metal salt concentration 5 mM, glutathione 0 mM) 2.29 ± 1.6%; (metal salt concentration 5 mM, glutathione 0.2 mM) 0.915 ± 0.4%; (metal salt concentration 5 mM, glutathione 2 mM) 2.06 ± 1.4%.
Consider `[Cl][Fe][Cl]` [iron(II) chloride], for which the residual bioluminescent signal runs as follows: (metal salt concentration 0.02 mM, glutathione 0 mM) 86.2 ± 14%; (metal salt concentration 0.02 mM, glutathione 0.2 mM) 91.9 ± 18%; (metal salt concentration 0.02 mM, glutathione 2 mM) 122 ± 5.5%; (metal salt concentration 0.118 mM, glutathione 0 mM) 47.6 ± 13%; (metal salt concentration 0.118 mM, glutathione 0.2 mM) 56.5 ± 11%; (metal salt concentration 0.118 mM, glutathione 2 mM) 75.7 ± 7.6%. Also, the residual bioluminescent signal runs as follows: (metal salt concentration 0.5 mM, glutathione 0 mM) 16.5 ± 3.1%; (metal salt concentration 0.5 mM, glutathione 0.2 mM) 22.9 ± 4.2%; (metal salt concentration 0.5 mM, glutathione 2 mM) 31.1 ± 5.1%; under setting [1], 12.3 ± 4.2%; under setting [2], 18.7 ± 10%; under setting [3], 32 ± 11%.
